Source: PubChem BioAssay (several laboratories)
CF NFkB inh = blocks PAF-induced NF-kB reporter in cystic fibrosis cells; KKLEB NF-kB-GFP reporter, GFP fluorescence overnight; inhibition, % at 5 µM; 360,000 compounds, 0.86% hits; AID 588850;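 active = at least 50% inhibition at 5 µM, scaled per plate between neutral and stimulator controls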;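 also: PAF is a Pseudomonas aeruginosa culture filtrate used as stimulus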
Shn3 inh set2 = inhibitors of Schnurri-3 3'UTR reporter in osteoblasts | Clone20 osteoblast Shn3 3'UTR firefly luciferase, 24 h | inhibition, % at 12.5 µM | 360,000 compounds, 0.52% hits | AID 588674;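 active = mean inhibition of at least 75% with every replicate also reaching 75%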
Peg3 prom inh = reduces Peg3 promoter-driven luciferase expression in HeLa; HeLa PEG-Prom luciferase reporter, luminescence, overnight; inhibition, % at 20 µM; 360,000 compounds, 1.7% hits;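 active = inhibition of at least 50% at 20 µM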
KKLEB tox = reduces viability of KKLEB cystic fibrosis airway cells; AID 602141; KKLEB CF airway cells viability, ATPlite luminescence, overnight; hits give low values; cells stimulated with P. aeruginosa culture filtrate; activity change (cytotoxicity), % at 5 µM; 360,000 compounds, 0.36% hits;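 active = corrected activity change at or below -50% at 5 µM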
HIF-2a block = inhibitors of HIF-2a | 786-0 RCC cells HIF-2a reporter, luciferase luminescence, overnight | inhibition, % at 18.8 µM | 360,000 compounds, 0.72% hits | AID 624352;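 active = inhibition of the luminescence signal of 40% or more relative to plate controls, in a single-dose primary screen at 18.75 µM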
Numbers stand for hits; 0 = inactive; ? = inconclusive; - = not tested or not shown. The list is not random: actives were taken first. Their share in the collection is about 2.6%.

SMILES	CF NFkB inh	Shn3 inh set2	Peg3 prom inh	KKLEB tox	HIF-2a block
Cc1c(C(=O)OCc2ccccc2)[nH]c2c1C(=O)CC(c1ccco1)C2 (stereo not drawn)	56.6	85.7	0	0	0
CCCCNc1c(-c2ccc(SC(C)CC)c(OC)c2)nc2ccc(C)cn12 (stereo not drawn)	0	0	93.2	0	0
c1ccc(COc2ncnc3c2ncn3CCCNCC(c2ccccc2)c2ccccc2)cc1	0	0	99.7	0	0
C=C1CCC[C@]2(C)C[C@H]3OC(=O)C(CNC(C)CCCC(C)C)[C@H]3CC12 (stereo partly drawn)	0	0	104	0	0
COc1cccc(CC(=O)OCC(=O)NC2(C#N)CCCCC2)c1	0	0	0	0	0
Clc1ccccc1-c1ccc2ncnc(NCc3ccc4c(c3)OCO4)c2c1	0	0	0	0	0
Cc1ccc(OCC(=O)NCCCNC(=O)c2ccccn2)cc1	0	0	0	0	0
COc1ccc(C(=O)Nc2nc(C)cs2)cc1S(=O)(=O)N1CCOCC1	0	0	0	0	0
C[C@@H]1CN([C@H](C)CO)S(=O)(=O)c2ccc(C#Cc3ccccc3F)cc2O[C@H]1CN(C)C(=O)c1ccc2c(c1)OCO2	0	0	56.5	0	0
CC(NC(=S)Nc1ccc([N+](=O)[O-])cc1)c1ccncc1 (stereo not drawn)	0	0	0	0	0
C=C1C(=O)C23C(O)C1CCC2C12CCCC(C)(COC(C)=O)C1C(O)C3(O)OC2 (stereo not drawn)	90.7	94.5	107.0	-91.3	93.1
O=C1OCC2=C1C(c1ccc(F)cc1)c1cc3c(cc1N2)OCO3 (stereo not drawn)	59	0	0	0	0
Cc1ccccc1NC(=O)C(Cl)=C(Cl)Cl	0	0	55	0	0
OC(CNCCc1ccc(Cl)cc1)COc1cc(Cl)ccc1Cl (stereo not drawn)	0	0	103.9	0	0
CC1=C(C(=O)Nc2ccc(C)cc2C)C(c2cccc(Cl)c2)n2nc(C(=O)OC(C)C)nc2N1 (stereo not drawn)	0	0	0	0	0
COc1ccc(-c2cc(-c3cccnc3)c(C#N)c(N)n2)cc1	0	0	0	0	0
O=C(O)c1ccc(NC(=S)NC(=O)c2ccc3ccccc3c2)cc1	0	0	0	0	0
CC(=O)NC(c1cccc(F)c1)c1nc(-c2cccs2)cs1 (stereo not drawn)	0	0	0	0	0
OC(CNCCc1ccc(Cl)cc1)COc1ccc2ccccc2c1 (stereo not drawn)	0	0	66.7	0	0
Cc1onc(-c2c(Cl)cccc2Cl)c1C(=O)Nc1ccc(Cl)cn1	0	0	0	0	0
Cc1ccc(S(=O)(=O)N2CCN(C(=O)CCOc3cc(C)ccc3C)CC2)cc1	0	0	0	0	0
CCCC(C)C(=O)Nc1ccc(S(=O)(=O)Nc2nccc(C)n2)cc1 (stereo not drawn)	0	0	0	0	0
CCCCCCCNC(=O)C1(CC2CC(c3ccc(Cl)cc3)=NO2)CCNCC1 (stereo not drawn)	0	0	111.0	0	0
O=C(C1=C(c2ccccc2)C(=O)c2ccccc2C1=O)c1ccccc1	75.9	92.8	92.1	0	0
O=c1nc(N/N=C/c2ccccn2)cn[nH]1	0	?	0	0	0
SMILES	CF NFkB inh	Shn3 inh set2	Peg3 prom inh	KKLEB tox	HIF-2a block
Oc1ccc(/C=N/Nc2ccnc3cc(Cl)ccc23)c(O)c1	0	-	0	0	0
O=C(/C=C\c1ccc(-c2ccccc2)o1)c1ccccc1	0	0	80	0	0
O=C1/C(=C\c2ccc(O)cc2)SC(=S)N1Cc1ccccc1	0	0	0	0	0
Cn1cc(/C=C(\NC(=O)c2ccccc2)C(=O)NCCCN2CCOCC2)c2ccccc21	0	0	0	0	0
CC(C)CCNCC(O)CON=C1c2ccccc2-c2ccccc21 (stereo not drawn)	0	0	107.2	0	0
COc1ccccc1NC(=O)c1cc2c(CO)cnc(C)c2oc1=Nc1cccc(C(N)=O)c1	0	0	0	0	0
CC(C)CCNC(=O)C(c1ccncc1)N(C(=O)Cn1nnc(-c2ccc(F)cc2)n1)c1ccccc1F (stereo not drawn)	0	0	0	0	0
Cc1cc(=O)oc2c3c(cc(OCC(=O)Nc4ccc(CCO)cc4)c12)OC(C)(C)CC3	0	91.2	0	0	0
CCOc1ccc(N2C(=O)CC(Sc3nnnn3-c3ccccc3)C2=O)cc1 (stereo not drawn)	0	92.4	95.9	0	0
CCCCC(=O)N/N=C/c1ccc(N2CCOCC2)c([N+](=O)[O-])c1	0	0	0	0	0
Cc1ccc2nc3n(c(=O)c2c1)-c1cc2ccccc2cc1C(=O)NC3Cc1ccc(O)cc1 (stereo not drawn)	0	0	69.1	0	0
COc1ccc(NC(C)C(=O)N/N=C/c2c(O)ccc3ccccc23)cc1 (stereo not drawn)	0	0	57.4	0	0
COc1ccc(C2NC(c3ccc(OC)cc3OC)C(C)C(=O)C2C)c(OC)c1 (stereo not drawn)	0	0	0	0	0
CC12CCC(C(=O)N/N=C/c3ccc(O)cc3O)(OC1=O)C2(C)C (stereo not drawn)	0	88.6	0	0	0
O=C1c2ccccc2C2=Nc3ccccc3SC(c3cccc(F)c3)C12 (stereo not drawn)	0	0	58	0	0
O=C(O)c1ccc(/C=N/NC(=O)c2ccc(NS(=O)(=O)c3cccs3)cc2)cc1	0	0	0	0	0
O=C(CN1CCOCC1)N/N=C/c1c(O)ccc2ccccc12	0	0	0	0	0
OC(CCc1ccncc1)COc1ccccc1 (stereo not drawn)	0	0	0	0	0
COC(=O)c1cccc(Nc2nc(-c3cccnc3)nc3ccccc23)c1	0	0	0	0	0
COc1ccc(CC(N)c2csc(NC(=O)c3ccccc3OC)n2)cc1 (stereo not drawn)	0	0	0	0	0
Cc1ccccc1OCc1nc2ccccc2c(=O)n1/N=C/c1cn[nH]c1-c1ccc(Br)cc1	0	0	61	0	0
CSCC[C@H](NC(=O)Cc1c(C)c2cc3c4c(oc3cc2oc1=O)CCCC4)C(=O)O	0	0	0	0	0
O=C(N/N=C\c1c(O)ccc2ccccc12)c1ccc(O)cc1	0	91.0	0	0	0
N/C(Cc1ccc([N+](=O)[O-])cc1)=N\OC(=O)c1ccc2ccccc2c1	0	0	81.3	0	0
CC(C)C[C@H]1CNC(=S)N1CC1CCCN1C[C@H](Cc1ccccc1)N1C[C@H](Cc2ccc(O)cc2)N(CC2CCCCCC2)C1=S (stereo partly drawn)	0	0	66	0	0
SMILES	CF NFkB inh	Shn3 inh set2	Peg3 prom inh	KKLEB tox	HIF-2a block
CCCC(=O)NC(c1ccc(OC)cc1)c1c(O)ccc2ccccc12 (stereo not drawn)	0	0	0	0	0
CCOc1ccc(-c2ccc(SCC(=O)Nc3nnc(CC)s3)nn2)cc1	0	0	0	0	0
COc1ccc2cc3cc(C(=O)Nc4ccccc4N4CCN(C)CC4)oc3nc2c1	0	0	115	0	55
CC(C)C(=O)N1CCC1(C)C(=O)NCc1ccc(F)cc1Cl (stereo not drawn)	0	0	0	0	0
Cc1ccc2nc3c(cc(C(=O)NCc4ccccc4)c(=N)n3CCCn3ccnc3)c(=O)n2c1	0	0	54	0	0
Cc1ccc(C(O)c2ncc(-c3ccccc3C)[nH]2)cc1F (stereo not drawn)	0	0	0	0	0
O=C1/C(=C/c2ccccc2O)SC(=S)N1Cc1cccnc1	51	0	108	0	0
O=C(c1cccc(F)c1)N1CCN(c2cc(N3CCCCC3)c(F)cc2[N+](=O)[O-])CC1	0	0	0	0	0
COc1ccccc1N(C)S(=O)(=O)c1ccc(C(=O)Nc2nccs2)cc1	0	0	0	-50	0
CCN(CC)CCC(=O)N1C/C(=C/c2ccccc2)C(=O)/C(=C\c2ccccc2)C1	86.0	0	94.2	0	82.7
